44 compounds from PubChem BioAssay (NCATS) can be followed below.

Assay [1] deals with CRL-7250. The assay is described as follows: Cytotoxic Profiling of Annotated Libraries Using Quantitative High-Throughput Screening (AID 1296008). Also: nearly all actives have a fitted effect of over 60% in size. Conditions: Five cell lines viability, CellTiter-Glo ATP luminescence, 48-72 h; max response: active compounds read low. The method, boiled down: (§1)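 Cytotoxicity was measured as CellTiter-Glo ATP luminescence, read after 10 min at room temperature. Compound treatment of the cells lasted 48 or 72 hr at 37 degrees Celsius in a qHTS format.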
For orientation: In ATP-based viability assays light output follows the ATP content of the culture.

Assay [2] relates to HEK293. The assay is described as above. The note with it: Five cell lines viability, CellTiter-Glo ATP luminescence, 48-72 h; max response: active compounds read low. The method, boiled down:
as §1

Molecules are shown by their SMILES. Records with an inconclusive call do not appear. Values without a mark were called inactive. Active and inactive are the calls of the source. Calls follow the shape of the dose curve; as a rule, active = well fitted inhibition curve with a large enough effect; inconclusive = small, poorly fitted or top-dose-only effect; inactive = flat fitted curve, though single readings scatter. Where a SMILES comes first, the peptide text is derived from it. [ ]: non-standard residue; d: D form. dPhe(4-Cl) = N[C@H](Cc1ccc(Cl)cc1)C(=O)O; d2Nal = N[C@H](Cc1ccc2ccccc2c1)C(=O)O; dCit = NC(=O)NCCC[C@@H](N)C(=O)O; d3Pal = N[C@H](Cc1cccnc1)C(=O)O
% is scaled to controls: 0 for no effect and ±100 for the full control effect; potency is read from the fitted curve at half-maximal effect.

For the compound `CC1(C)CC[C@]2(C(=O)O[C@@H]3O[C@H](CO)[C@@H](O)[C@H](O)[C@H]3O)CC[C@]3(C)C(=CCC4[C@@]5(C)CC[C@H](O[C@@H]6O[C@H](C(=O)O)[C@@H](O)[C@H](O)[C@H]6O)[C@@](C)(CO)C5CC[C@]43C)C2C1` (stereo partly drawn), the max response in assay [1] was 1.86%; in assay [2], -6.82%.

In the case of `[N-]=[N+]=N[C@]1(CO)O[C@@H](n2ccc(=O)[nH]c2=O)[C@@H](O)[C@@H]1O`, the values for the max response in assay [1] and in assay [2] were 0.828% and -4.49%, respectively.

As for `COc1cc2ncnc(Nc3cccc(O)c3)c2cc1OC`, the compound was called inactive in assay [1]. The max response in assay [2] was -2.36%.

`COC(=O)C1=CO[C@@H](O[C@@H]2O[C@H](CO)[C@@H](O)[C@H](O)[C@H]2O)C2C1C(=O)C[C@H]2C` (stereo partly drawn): the max response is -1.68% in assay [1] and -7.74% in assay [2].

Turning to `COC1CC(O[C@H]2CC[C@@]3(C)C(CCC4C3[C@H](OC(C)=O)[C@@H](OC(=O)/C=C/c3ccccc3)[C@]3(C)C(C(C)=O)CC[C@]43O)C2)OC(C)C1OC1CC(OC)C(OC2CC(OC)C(OC3OC(C)C(OC4OC(CO)C(O)C(O)C4O)C(OC)C3O)C(C)O2)C(C)O1` (stereo partly drawn), the max response is -13.2% in assay [1] and -13.6% in assay [2].

With `Cc1ccc(-c2ccc3c(ccc4sc5c(c43)NC[C@@H](C)NC5=O)n2)cn1`, the outcome in assay [1] was inactive. The max response in assay [2] is -21.3%.

In the case of `CC(C)(C)OC(=O)N1CCC(OCc2nc(-c3ccncc3)no2)CC1`, the max response in assay [1] was -15.9%; in assay [2], 0.811%.

On to `CCCCc1ccc(C(=O)Nc2cc(-c3ccc(Cl)cc3)nn2-c2ccc(Cl)cc2)cc1`, for which the max response was -0.768% in assay [1] and -22.4% in assay [2].

On to `Nc1nc2c(c(=O)[nH]1)C[C@@H](CCc1ccc(C(=O)N[C@@H](CCC(=O)O)C(=O)O)cc1)CN2`, for which the results for the Potency in assay [1] and in assay [2] were 0.116 µM (active) and 0.206 µM (active), respectively.

As for `COC(=O)C(C)C1CCC2(C)C(=O)C=CC(C)(O)C2C1O` (stereo not drawn), in assay [1], the call was inactive. In assay [2], the max response was -6.36%.

In the case of `C/C(=C\CCC1(C)C2CCC(C2)C1(C)O)C(=O)O` (stereo not drawn), the outcome in assay [1] was inactive. Also, the max response in assay [2] is -6.56%.

On to `CCC(CC)C(=O)Nc1sc2c(c1C#N)CCC(C(C)(C)CC)C2` (stereo not drawn), for which the outcome in assay [1] was inactive. Further, in assay [2], the Potency is 23.1 µM (active).

For `C[C@@H](O)[C@H](NC(=O)c1ccc(C#Cc2ccc(CN3CCOCC3)cc2)cc1)C(=O)NO`, the max response in assay [1] was -14.3%; in assay [2] it was -16.7%.

Take `C/C(=C\CC[C@@H](C)[C@H]1CC(O)[C@@]2(C)C3CC[C@H]4C(C)(C)[C@@H](OC5OCC(O)C(O)C5OC5OC(CO)C(O)C(O)C5O)CC[C@@]45C[C@@]35CC(O)[C@]12C)C(=O)O` (stereo partly drawn): the values for the max response in assay [1] and in assay [2] were -2.5% and 0.167%, respectively.

In the case of `CC1=CC2/C=C(\C)CC[C@@H](O)[C@@H](O)[C@@H]3O[C@@H]3C(=O)[C@]23C(=O)N[C@@H](CC(C)C)[C@@H]3[C@@H]1C` (stereo partly drawn), the max response was -29.8% in assay [1] and 1.09% in assay [2].

Consider `COc1cc(C)c(C(=O)Oc2cc(C)c(C(=O)Oc3cc(C)c(C(=O)NC(C)C(=O)O)c(O)c3)c(O[C@@H]3O[C@H](CO)[C@@H](O)[C@H](O)[C@H]3OC(C)=O)c2)c(OC)c1` (stereo partly drawn), for which the max response is -13.8% in assay [1] and -3.13% in assay [2].

As for `CC1CCC2(OC1)OC1CC3C4CCC5C[C@@H](O[C@@H]6O[C@H](CO[C@@H]7OC[C@@H](O)[C@H](O)[C@H]7O)[C@H](O)[C@H](O)[C@H]6O)CC[C@]5(C)C4CC[C@]3(C)C1C2C` (stereo partly drawn), in assay [1], the max response is -3.87%. Moreover, in assay [2], the result was inactive.

Turning to `Cc1cc(NC(=O)Nc2ccc(F)c(F)c2)n(-c2ccccc2)n1`, the max response in assay [1] was 4.98%; in assay [2] it was -2.17%.

For `C=C1C(O)C(O)C2(CC3C(C)=CCC4C(C)(CO)CCCC34C)OC2C1O` (stereo not drawn), the max response in assay [1] was -2.93%; in assay [2], -13.5%.

Turning to `CC1=C(C(=O)O)/C(=C\CO[C@@H]2O[C@H](CO)[C@@H](O)[C@H](O)[C@H]2O)C(OC(=O)/C=C/c2ccc(O)cc2)C1` (stereo partly drawn), the max response is -18% in assay [1] and 0.858% in assay [2].

As to `N#Cc1ccc(C(=O)N2CCC3(CC2)N=C(N)c2c(F)ccc(F)c2N3)cn1`, the max response in assay [1] was -4.2%; in assay [2], -18.7%.

For the compound `COc1c2ccoc2cc2oc(CO[C@@H]3O[C@H](CO)[C@@H](O)[C@H](O)[C@H]3O)cc(=O)c12`, the results for the max response in assay [1] and in assay [2] were -0.0339% and 1.44%, respectively.

As to `C=C1CCC2C(C)(C(=O)O)CCCC2(C)C1CC/C(=C\CO)CO` (stereo not drawn), the max response in assay [1] was 0.544%; in assay [2] it was 2.54%.

As for `COc1cc2nc(N3CCC(N4CCCCC4)CC3)nc(NC3CCCCCC3)c2cc1OC`, the Potency in assay [1] is 16.4 µM (active); in assay [2] it was 5.17 µM (active).

In the case of `CC(=O)N[C@H](Cc1ccc2ccccc2c1)C(=O)N[C@H](Cc1ccc(Cl)cc1)C(=O)N[C@H](Cc1cccnc1)C(=O)N[C@@H](CO)C(=O)N[C@@H](Cc1ccc(O)cc1)C(=O)N[C@H](CCCNC(N)=O)C(=O)N[C@@H](CC(C)C)C(=O)N[C@@H](CCCN=C(N)N)C(=O)N1CCC[C@H]1C(=O)N[C@H](C)C(N)=O` (Ac-[d2Nal][dPhe(4-Cl)][d3Pal]SY[dCit]LRP[dA]-NH2), the max response in assay [1] was -7.92%; in assay [2] it was -0.834%.

Regarding `CC1(C=O)CC[C@]2(C(=O)O[C@@H]3O[C@H](CO)[C@@H](O)[C@H](O)[C@H]3O)CC[C@]3(C)C(=CCC4[C@@]5(C)C[C@H](O)[C@H](O[C@@H]6OC[C@@H](O)[C@H](O)[C@H]6O)[C@@](C)(CO)C5CC[C@]43C)C2C1` (stereo partly drawn), the max response was -5.25% in assay [1] and -6.07% in assay [2].

Take `COC(=O)N(C)c1c(N)nc(-c2nn(Cc3ccccc3F)c3ncccc23)nc1N`: the compound was classed as inactive in assay [1]. Moreover, the max response in assay [2] is -0.877%.

As for `C=C(C(=O)O)[C@@H]1CC[C@@]2(C)CC[C@H](O)[C@@]2(C(C)=O)C1`, in assay [1], the outcome was inactive. Moreover, the max response in assay [2] was -2.38%.

For the compound `CC(C)=CCC[C@](C)(O[C@@H]1O[C@H](CO[C@@H]2O[C@H](CO)[C@@H](O)[C@H](O)[C@H]2O)[C@@H](O)[C@H](O)[C@H]1O)C1CC[C@]2(C)[C@@H]1[C@H](O)CC1[C@@]3(C)CC[C@H](O[C@@H]4O[C@H](CO)[C@@H](O)[C@H](O)[C@H]4O[C@@H]4O[C@H](CO)[C@@H](O)[C@H](O)[C@H]4O)C(C)(C)[C@@H]3CC[C@]12C` (stereo partly drawn), the max response in assay [1] is -3.43%; in assay [2], 0.0713%.

On to `CC(C)c1cccc2c(-c3ccccc3)cc(-c3ccc(-c4ccc(C(=O)O)cc4)[nH]3)nc12`, for which the values for the max response in assay [1] and in assay [2] were -17.4% and -107%, respectively.

For `Cc1cc(Nc2nc(NC(C)c3ncc(F)cn3)ncc2Cl)n[nH]1` (stereo not drawn), the compound was classed as inactive in assay [1]. Also, the max response in assay [2] is -3.92%.

Take `C/C=C/C=C/C(O)=C1\C(O)=C(C)C(=O)[C@@]2(C)OC(=O)[C@@](C)(NC(=O)/C=C/C(=O)O)[C@@H]12`: the figures for the max response in assay [1] and in assay [2] were -29.7% and -6.48%, respectively.

On to `C[C@@H]1O[C@@H](O[C@@H]2[C@@H](O[C@@H]3O[C@@H](C)[C@H](O[C@@H]4OC[C@H](O)[C@H](O[C@@H]5OC[C@@H](O)[C@H](O)[C@H]5O)[C@H]4O)[C@@H](O[C@@H]4OC[C@](O)(CO)[C@H]4O)[C@H]3O)[C@H](OC(=O)[C@]34CCC(C)(C)C[C@H]3C3=CCC5[C@@]6(C)C[C@H](O)[C@H](O[C@@H]7O[C@H](CO[C@@H]8OC[C@H](O)[C@H](O)[C@H]8O)[C@@H](O)[C@H](O)[C@H]7O)C(C)(C)C6CC[C@@]5(C)[C@]3(C)C[C@H]4O)OC[C@H]2O)[C@H](O)[C@H](O)[C@H]1O` (stereo partly drawn), for which, in assay [1], the outcome was inactive. For the same compound, the max response in assay [2] is 0.0429%.

With `Cc1cc(=O)oc2c(C=O)c(O)ccc12`, in assay [1], the max response is 0.427%. In assay [2], the compound was called inactive.

For the compound `COc1cc2c(cc1O)[C@H](c1ccc(O[C@@H]3O[C@H](CO)[C@@H](O)[C@H](O)[C@H]3O)c(OC)c1)[C@@H](CO)[C@](O)(CO)C2`, the max response in assay [1] was 4.77%; in assay [2], 2.27%.

Consider `CCCn1c(=O)c2[nH]c(-c3ccc(OCC(=O)O)cc3)nc2n(CCC)c1=O`, for which the max response was 3.25% in assay [1] and -2.68% in assay [2].

Consider `C[S+](CC[C@H](N)C(=O)[O-])C[C@H]1O[C@@H](n2cnc3c(N)ncnc32)[C@H](O)[C@@H]1O` (stereo partly drawn), for which the max response in assay [1] was -13.4%; in assay [2], 3.53%.

Regarding `C=C1C(=O)O[C@@H]2/C=C(\C)C(=O)/C=C/[C@](C)(O)C[C@@H](OC(=O)C(C)C)[C@@H]12`, the Potency in assay [1] was 4.04 µM (active); in assay [2] it was 0.805 µM (active).

Turning to `CCC1C(=O)N(C)c2cnc(Nc3ccc(C(=O)NC4CCC(N5CCN(CC6CC6)CC5)CC4)cc3OC)nc2N1C(C)C` (stereo not drawn), the Potency was 4.61 µM (active) in assay [1] and 0.0058 µM (active) in assay [2].

On to `O=C(O)COCCN1CCN([C@H](c2ccccc2)c2ccc(Cl)cc2)CC1`, for which the max response was 2.26% in assay [1] and -2.41% in assay [2].

Regarding `C[C@@H]1O[C@@H](O[C@H]2[C@H](O)[C@@H](C(=O)O)O[C@@H](O[C@H]3CC[C@@]4(C)C(CC[C@]5(C)C4CC=C4C6CC(C)(C)CC[C@]6(C(=O)O)CC[C@]45C)C3(C)C)[C@@H]2O[C@@H]2OC[C@@H](O)[C@H](O)[C@H]2O)[C@H](O)[C@H](O)[C@H]1O` (stereo partly drawn), the max response in assay [1] was 3.95%; in assay [2], -0.663%.

As for `CC(=O)O[C@@H]1[C@@H](O)[C@H](O[C@H]2CC[C@]34C[C@]35CC[C@]3(C)[C@@H]([C@@]6(C)CC[C@@H](C(C)(C)O)O6)[C@@H](O)C[C@@]3(C)[C@@H]5C[C@H](O[C@@H]3O[C@H](CO)[C@@H](O)[C@H](O)[C@H]3O)[C@H]4C2(C)C)OC[C@H]1O`, the max response is 1.83% in assay [1] and -2.54% in assay [2].

In the case of `OC[C@H]1O[C@@H](OCCc2ccccc2)[C@H](O[C@@H]2OC[C@](O)(CO)[C@H]2O)[C@@H](O)[C@@H]1O`, the max response in assay [1] was -6.82%; in assay [2] it was -11.4%.

For `CC(=O)OC1C(OC(=O)c2ccccc2)C2C(C)(C)CC(=O)CC2(C)C23CCC(C)(C2)C(O)CC13` (stereo not drawn), the results for the max response in assay [1] and in assay [2] were -5.07% and -15.7%, respectively.
